Source: PubChem
In the library only some 1.7% were active in any assay of this set; here they are far more common.
PTHR1 agonist: qHTS for PTHR1 Agonists: Primary Screen; Potency, µM (titrated, usually from 115 µM), without a hit: at the highest dose activation, most hits filed as activators; HEK293 GP2 PTHR1 cells, GloSensor cAMP luminescence, 1 h; Parathyroid hormone/parathyroid hormone-related peptide receptor (Homo sapiens), Q03431; actives 0.075% (n = 410,000); also: nearly all actives have a fitted effect of over 55% in size
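HEK-293-derived GP2 cells expressing PTHR1 and a GloSensor cAMP reporter, 3,000/well, plated overnight, given luciferin plus IBMX (each 0.5 mM as added) for 1 h at 37 °C, then compound for 1 h at 37 °C. Luminescence was read after 15 min at room temperature.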
GLP-1R agonist: qHTS of GLP-1 Receptor Agonists. Glucagon-like peptide 1 receptor (Homo sapiens), P43220. HEK293 GLP-1R CRE-luciferase, luminescence, 4-6 h; cells express a hypersensitive GLP-1R form. Potency, µM (series often up to 45.6 µM), without a hit: at the top dose activation, hits mostly activators. actives 0.007% (n = 380,000); also: % of control where 0% means no effect
Target sequence (P43220 whole entry, looked up): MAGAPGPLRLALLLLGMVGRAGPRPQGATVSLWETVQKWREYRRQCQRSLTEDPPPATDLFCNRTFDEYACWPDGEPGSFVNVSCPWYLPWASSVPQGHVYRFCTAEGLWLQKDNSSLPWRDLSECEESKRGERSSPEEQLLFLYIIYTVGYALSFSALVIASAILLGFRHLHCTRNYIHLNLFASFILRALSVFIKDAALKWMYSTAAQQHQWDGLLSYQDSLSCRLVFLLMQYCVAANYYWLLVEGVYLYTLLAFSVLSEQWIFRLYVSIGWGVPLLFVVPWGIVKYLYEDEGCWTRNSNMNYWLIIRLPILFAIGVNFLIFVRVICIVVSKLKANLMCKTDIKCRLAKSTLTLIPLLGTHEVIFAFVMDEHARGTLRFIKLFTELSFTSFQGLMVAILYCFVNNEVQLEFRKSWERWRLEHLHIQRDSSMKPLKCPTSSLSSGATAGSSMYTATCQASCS
GLP1R inv ag: qHTS of GLP-1 Receptor Inverse Agonists (Inhibition Mode); HEK293 GLP-1R CRE-luciferase, luminescence, 24 h; GLP-1R form is constitutively active; Glucagon-like peptide 1 receptor (Homo sapiens), P43220; actives 1.6% (n = 410,000); AID 624417, 2012; Potency, µM (series often up to 38.3 µM), inactives show at the highest dose activity change, negative = inhibition, most hits filed as inhibitors; also: % is scaled to controls: 0 for no effect and ±100 for the full control effect; nearly all actives have a fitted effect of over 55% in size
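Cells are plated, allowed 12 hours at 37 deg C, then treated with compounds for 24 hr before luciferase detection reagent is added and luminescence is read after 12 min at room temperature. The HEK293 line carries constitutively active GLP-1R with a cAMP-responsive reporter.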
HEK293 tox: qHTS of GLP-1 Receptor Inverse Agonists: Cytotox Screen | HEK293 cAMP-luciferase reporter cells, luminescence, 24 h | Potency, µM (top dose mostly 38.3 µM), for inactives: top-dose activity change, negative = inhibition, hits mostly inhibitors | actives 0.13% (n = 410,000) | AID 624418, 2012;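 also: loss of luciferase light is scored as toxicity; % is scaled to controls: 0 for no effect and ±100 for the full control effect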
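Step one: seed cells (200 cells/uL, DMEM with 10% Nu serum, 1% pen-strep). Step two: 12-hour incubation at 37 deg C. Step three: pin 23 nL compound, incubate 24 hr. Step four: add luciferase reagent, read luminescence 12 min later.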
An asterisk follows results filed as active; i = inactive; u = inconclusive; x = no result given; [ ] = another dose, or the depositor's remark. Calls follow the shape of the dose curve; as a rule, active = well fitted curve in the direction sought with a large enough effect; inconclusive = small, poorly fitted or top-dose-only effect, or another doubt; inactive = no such curve, though single readings can be large; an effect the other way counts as inactive or inconclusive. Potency is read from the fitted curve at half-maximal effect.

SMILES	PTHR1 agonist	GLP-1R agonist	GLP1R inv ag	HEK293 tox
COc1ccc(-n2cc(C(=O)NC(C)c3ccccc3)c3ccccc3c2=O)cc1 (stereo not given)	i	x	u	-7%
Cc1ccc(S(=O)(=O)N2[C@@H](c3ccc(Br)cc3)C(C(=O)O)=CC[C@H]2c2ccc(Cl)cc2)cc1	-33%	-11%	11µM*	-20%
CCCNC(=O)Nc1cc(C(=O)NCc2cccc(OCC)c2)ccc1N1CCCC1	-9%	x	-2%	5%
O=C1C(=O)N(C2CCN(S(=O)(=O)c3ccc(F)cc3)CC2)CCN1Cc1ccccc1	i	x	6%	0%
COc1cc(Nc2c(C#N)cnc3cc(OCCCN4CCN(C)CC4)c(OC)cc23)c(Cl)cc1Cl	x	6%	x	x
Cn1nc(C(=O)Nc2sc3c(c2C#N)CCCC3)ccc1=O	45µM*	0%	0%	5%
CC(C)Cc1ccc(C(C)C(=O)Nc2cccnc2)cc1 (stereo not given)	-33%	-7%	7.9µM*	-18%
CSc1cccc(Nc2cc(C(=O)NCCc3ccc(Cl)cc3)c3ccccc3n2)c1	18%	-15%	5µM*	4%
CSc1ccc(CN(C)C(=O)C23CC4CC(CC(Cl)(C4)C2)C3)cc1	-18%	32%	10µM*	-3%
Cc1cc(-c2ccc(C)c(S(=O)(=O)Nc3cccc(C#N)c3)c2)on1	-23%	x	u	-13%
CC(C)CC(=O)N1c2nc(C(C)C)nn2C2(CCCCC2)[C@@H]2CCCC[C@@H]21	-9%	x	17%	2%
CCOc1ccc(Nc2cc(C)nc3nncn23)cc1	i	x	7%	12%
C=CCn1nc([N+](=O)[O-])nc1Sc1cccc2cccnc12	i	-21%	u	2.8µM*
CCCC(CC)Sc1nc2c([nH]1)c(=S)n(C)c(=O)n2C (stereo not given)	-32%	3%	u	0.89µM*
Cc1cccc(-c2nc(CN3CCCC(C(=O)NC4CCCCCC4)C3)c(C)o2)c1 (stereo not given)	-1%[57.5 µM]	-1%	u	u
CC(C)Nc1cc(C(F)(F)F)nc(-c2ccccn2)n1	-5%	-7%	-15%	u
COc1ccc(NC(=O)c2cccc(N3C(=O)NC4CC3(C)Oc3ccccc34)c2)cc1 (stereo not given)	i	-4%	4µM*	-29%
Cc1ccc(NC(=O)NCC2CCN(Cc3cccc(Cl)c3)CC2)cc1Cl	-8%	3%	2.2µM*	u
Cc1ccc2nc(N3CCN(c4cccc(C(F)(F)F)c4)CC3)c3nnnn3c2c1	-57%	x	5%	0%
COc1cc(C(=O)OCc2cc(=O)n3ccsc3n2)cc(OC)c1OC	i	x	u	-23%
FC(F)(F)c1cc(Nc2ccccc2)nc(-c2ccccn2)n1	i	14%	3.5µM*	u
Cc1cc2nc(-c3ccc(OCc4ccccc4F)cc3)cc(C(F)(F)F)n2n1	i	2%	20%	3%
Cc1ccc(NC(=O)COc2ccc3oc4c(c3c2)CCCC4)cc1C	i	7%	4%	1%
COc1ccc(N2CCN(Cc3nc(Cc4cccc(F)c4)no3)C(C)C2)cc1 (stereo not given)	-10%	1%	5.6µM*	-2%
COc1ccc(-c2cccc([C@H]3[C@@H]4C=CC[C@@H](C)[C@@H]4C(=O)N3Cc3ccccc3)c2)cc1	-4%	-1%	u	-8%
SMILES	PTHR1 agonist	GLP-1R agonist	GLP1R inv ag	HEK293 tox
CC1CC(C)CN(C(=O)C(C)N2CCN(S(=O)(=O)c3ccc(C(F)(F)F)cc3)CC2)C1 (stereo not given)	-30%	4%	10µM*	-5%
Cc1ccc(-n2ncc3c(NCCCN4CCOCC4)ncnc32)cc1C	-3%	x	u	-14%
COc1ccc(NC(=O)C2(C)Cc3c(-c4cccc(NC(C)=O)c4)ccnc3O2)cn1 (stereo not given)	-51%	24%	1.1µM*	u
COc1ccc(CNC(c2ccccc2)c2ccc(Cl)cc2)cc1 (stereo not given)	-5%	5%	u	0%
COc1ccc(OC)c(NC(=O)CN(Cc2ccc(F)cc2)C2CCCCC2)c1	-24%	8%	3.5µM*	-11%
CC(NCc1ccc(OCc2ccc(Cl)cc2)cc1)C(O)c1ccccc1 (stereo not given)	-31%	9%	10µM*	u
CC(=O)c1nn(-c2ccccc2)cc1C(=O)c1cccc(Br)c1	i	-2%	4%	1%
Cc1onc(-c2ccccc2Cl)c1C(=O)NCc1nc(-c2ccc(C(F)(F)F)cc2)no1	-8%	14%	10µM*	16%
Nc1c(C(=O)O)ccc2c1C(=O)c1ccccc1C2=O	-15%	3%	1%	10µM*
Cc1ccc(NC(=O)c2sc3ncnc(N(C)C4CCCCC4)c3c2C)c(C)c1	i	x	-5%	-7%
NC(N)=N/N=C/c1ccc(Br)cc1	i	-5%	5µM*	u
CCOc1ccc2nc(NS(=O)(=O)Cc3ccccc3)sc2c1	i	4%	10µM*	u
Cc1ccc2cc(NC(=O)c3ccc(C(C)(C)C)cc3)ccc2n1	-29%	-4%	4µM*	-35%
Cc1c(C(=O)OCC(=O)N2CCCC(C)C2)oc2ccccc12 (stereo not given)	i	16%	10µM*	11%
Cc1ccsc1C(=O)C1CCCN(Cc2cccn2-c2ccc(Cl)cn2)C1 (stereo not given)	-35%	-6%	u	u
COc1ccccc1C1c2ccc3ccccc3c2Oc2ncn(CCN(C)C)c(=N)c21 (stereo not given)	i	22%	2.8µM*	u
O=C(Cc1cccc(C(F)(F)F)c1)Nc1ccccc1N1CCCC1	-84%	14%	10µM*	5%
Cc1ccc(N2CC(NC(=O)Cc3cccs3)CC2=O)cc1C (stereo not given)	0%	x	14%	3%
CCc1ccc(NC(=O)C(CC)n2c(=O)c(C(F)(F)F)nc3ccccc32)cc1 (stereo not given)	i	x	7%	0%
COc1ccc(S(=O)(=O)Nc2cc3c4c(oc3c3ccccc23)CCCC4=O)cc1	0%	4%	5µM*	u
O=C(N/N=C/c1c(Cl)cccc1Cl)c1n[nH]c2c1CCCC2	-25%	-3%	u	-23%
O=C(NCCC1=CCCCC1)C1COc2ccccc2O1 (stereo not given)	-16%[57.5 µM]	0%	8.9µM*	13%
